High-throughput results from PubChem BioAssay.
NTMT1 inh = NTMT1 methyltransferase inhibition | Q9BV86 | NTMT1 MTase-Glo SAH luminescence, purified enzyme | Potency, µM (titrated, usually from 114 µM), for inactives: at the highest dose activity change, negative = inhibition, most hits filed as inhibitors | 59,000 compounds, 2.5% hits | AID 1645870;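 further: plate controls were DMSO vehicle for no effect and no enzyme for full effect; nearly all actives have a fitted effect of over 65% in size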
Target sequence (Q9BV86 whole entry, looked up): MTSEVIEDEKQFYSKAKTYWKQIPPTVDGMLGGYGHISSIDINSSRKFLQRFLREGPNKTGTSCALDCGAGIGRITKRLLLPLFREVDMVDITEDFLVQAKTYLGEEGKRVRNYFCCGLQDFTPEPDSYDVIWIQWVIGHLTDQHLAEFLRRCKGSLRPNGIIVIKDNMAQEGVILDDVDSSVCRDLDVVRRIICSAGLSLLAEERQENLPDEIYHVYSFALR
HTT-AS act = activators of huntingtin-antisense promoter activity; Potency, µM (doses to about 57.5 µM), for the others: at the top dose activity change, positive = activation, hits mostly activators; HEK293 HTT-AS promoter firefly luciferase reporter, 24 h; response scale: percent change from vehicle, -100% = no light; 48,000 compounds, 0.24% hits; further: nearly all actives have a fitted effect of over 55% in size
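Luminescence was read after Dual-Glo reagent and a 10 min room-temperature incubation. Values were normalized to vehicle (0% activity) and zero RLU (-100% activity). Reporter HEK293 cells had been exposed to compounds (up to 57.5 uM final) for 24 h.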
HTT promoter inh = inhibitors of huntingtin promoter activity. HEK293 HTT promoter firefly luciferase reporter, 24 h. Potency, µM (highest dose often 57.5 µM), for the others: at the highest dose activity change, negative = inhibition, hits mostly inhibitors. 48,000 compounds, 0.93% hits; further: nearly all actives have a fitted effect of over 50% in size
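Firefly luciferase signal from promoter-reporter HEK293 cells was scaled between vehicle (0%) and zero RLU (-100%). Compounds were tested at final concentrations of up to 57.5 uM over 24 h at 37 degrees C. PTC124 at 50 uM final served as control inhibitor.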
* marks the source's active call; other numbers are inactive results; ! = repeats disagree; [ ] = dose if it differs, or a comment. Compounds with a hit are over-represented: about 2.4% of the library has one in this group of screens. The call rests on the fitted dose curve; in most records, active means well fitted curve in the direction sought with a large enough effect; inconclusive means small, poorly fitted or top-dose-only effect, or another doubt; inactive means no such curve, though single readings can be large; an effect the other way counts as inactive or inconclusive. Potency means the concentration at half of the fitted maximal effect.

Results for O=c1c2sc3ccccc3c2n(Cc2ccccc2)c(=O)n1Cc1ccccc1 ?
NTMT1 inh: 4%; HTT-AS act: -9%; HTT promoter inh: -12%

What do the screens show for `CC(=O)c1cccc(NS(=O)(=O)c2ccc3c(c2)NC(=O)CC(=O)N3)c1`?
NTMT1 inh: 4%; HTT-AS act: -6%; HTT promoter inh: -13%

What do the screens show for `COc1cccc(NC(=O)CSc2nnc(-c3cccc(OC)c3)o2)c1`?
NTMT1 inh: 6%; HTT-AS act: 14µM*; HTT promoter inh: 60%

How did COc1cc(CN(C(=O)COc2ccc(C)cc2)c2ccccn2)cc(OC)c1OC do in these assays?
NTMT1 inh: 5%; HTT-AS act: -30%; HTT promoter inh: inconclusive

What do the screens show for `O=C(Nc1cccnn1)N1CCN(c2nccc(-c3ccc(F)c(F)c3)n2)CC1`?
NTMT1 inh: 2%

What do the screens show for `O=C(Nc1ccc(Cl)c(Cl)c1)Nc1ccnc(-c2ccncc2)n1`?
NTMT1 inh: -8%

Results for COC1CC(OC2CCC3(C)C(=CCC4C3CCC3(C)C(C(C)O)CCC43O)C2)OC(C)C1OC1OC(C)C(OC2OC(COC3OC(COC4OC(CO)C(O)C(O)C4O)C(O)C(O)C3O)C(O)C(O)C2O)C(OC)C1O (stereo not given) ?
NTMT1 inh: 9%[12.6 µM]

Results for CCc1ccc(C2=C(C)C(N3CCC(C(=O)Nc4cccc(OC)c4)CC3)=NS2(=O)=O)cc1 ?
NTMT1 inh: 4%; HTT-AS act: -23%; HTT promoter inh: -32%

What do the screens show for `CC(O)C/C=C/C=C/C(=O)OC1C=C2COC(=O)C2(O)C2(C)CCCC(C)(C)C12` (stereo not given)?
NTMT1 inh: -11%[29.8 µM]

What do the screens show for `COc1cccc(CNC(=O)c2cc3ccc4cccnc4c3[nH]2)c1`?
NTMT1 inh: -3%; HTT-AS act: 12%; HTT promoter inh: 11%

How did COc1cccc(CN2CCc3nc(N4CCN(c5ncccn5)CC4)ncc3C2)c1 do in these assays?
NTMT1 inh: -2%; HTT-AS act: -53%; HTT promoter inh: 25µM*

What do the screens show for `Cc1ccc(-c2cc(C(=O)Nc3cccc(S(N)(=O)=O)c3)c3ccccc3n2)cc1C`?
NTMT1 inh: -3%

How did COc1ccc(C2CC(=O)N(Cc3ccc(F)cc3)c3ccccc3S2)cc1OC (stereo not given) do in these assays?
NTMT1 inh: 9%; HTT-AS act: -15%; HTT promoter inh: -8%

What do the screens show for `COc1cc(NC(C)CCCN)c2ncccc2c1` (stereo not given)?
NTMT1 inh: 40µM*; HTT-AS act: -3%; HTT promoter inh: -16%

Results for Cc1nc2cc(-c3ccccc3)nn2c(C)c1CCC(=O)Nc1ccc(F)cc1F ?
NTMT1 inh: 0%; HTT-AS act: -79%; HTT promoter inh: inconclusive

How did CC1Cc2ccccc2N1S(=O)(=O)c1nnc(NC(=O)c2cccc(F)c2)s1 (stereo not given) do in these assays?
NTMT1 inh: 17%; HTT-AS act: -93%; HTT promoter inh: 25µM*

What do the screens show for `COc1ccccc1CNC(=O)CCc1c(C)nc2cc(-c3ccccc3OC)nn2c1C`?
NTMT1 inh: -6%; HTT-AS act: -37%; HTT promoter inh: inconclusive

Results for Cc1ccc(CNC(=O)c2ccc(-c3nc(CN4CCc5ccccc54)c(C)o3)cc2)cc1 ?
NTMT1 inh: 5%; HTT-AS act: -27%; HTT promoter inh: -36%

How did COc1cc(-c2cn(C3CCc4c(F)cccc4N(CC(F)(F)F)C3=O)nn2)ccc1-n1cnc(C)c1 (stereo not given) do in these assays?
NTMT1 inh: 7%[57.5 µM]

How did CCOC(=O)c1ccc(N2C(=O)c3n[nH]c(-c4cccs4)c3C2c2cccc(O)c2)cc1 (stereo not given) do in these assays?
NTMT1 inh: -1%; HTT-AS act: -55%; HTT promoter inh: inconclusive

What do the screens show for `COc1ccc(Cl)cc1Nc1sc(C(=O)c2ccccc2)c(N)c1C(=O)Nc1ccccc1`?
NTMT1 inh: -8%; HTT-AS act: -29%; HTT promoter inh: 28µM*

Results for C[n+]1c2cc(N)ccc2cc2ccc(N)cc21 (tested in a mixture with another compound) ?
NTMT1 inh: 40µM*; HTT-AS act: -39%; HTT promoter inh: -29%

What do the screens show for `COc1cccc(NCc2cccn2-c2nnc(N3CCC(C)CC3)s2)c1`?
NTMT1 inh: -6%; HTT-AS act: -61%; HTT promoter inh: 10µM*

What do the screens show for `COC1CC(=O)C23C(=O)NC(Cc4c[nH]c5ccccc45)C2C(C)C2(C)OC2C3/C=C/CC(C)CC1O` (stereo not given)?
NTMT1 inh: 22%[29.8 µM]

How did C[C@@H]1O[C@@H](O[C@H]2[C@@H]3C=CO[C@@H](O[C@@H]4O[C@H](CO)[C@@H](O)[C@H](O)[C@H]4O)[C@@H]3[C@@]3(CO)O[C@@H]23)[C@H](O)[C@H](O)[C@H]1OC(=O)/C=C/c1ccc(O)cc1 do in these assays?
NTMT1 inh: 3%[12.6 µM]

Results for CCC1CN(C(=O)N2CCC(C(=O)N3CCN(c4cccc(C)c4C)CC3)CC2)c2ccccc2O1 (stereo not given) ?
NTMT1 inh: -1%; HTT-AS act: -46%; HTT promoter inh: 20µM*

How did COc1cc(O)c(C(CC(=O)N2CCC(Cc3ccccc3)CC2)c2ccc(C)cc2)c(OC)c1 (stereo not given) do in these assays?
NTMT1 inh: 9%[228 µM]

Results for CCOC(=O)c1ccc(N2C(=O)c3n[nH]c(-c4cccs4)c3C2c2ccc(CC)cc2)cc1 (stereo not given) ?
NTMT1 inh: 14%; HTT-AS act: -81%; HTT promoter inh: 20µM*
